PubChem BioAssay (EPA / NIEHS)
Calls of active or inactive are those of the source. How the source made its calls: active means hit-call score of the fitted dose curve at least 0.9, where 1 is the maximum; inactive means score below 0.9.

Experiments:
Conditions in all cases: mRNA level, 48 h; actives raise or lower the signal
[1] = read-out: JUN Transcription Factor, JUN (gene 3725); experiment: LTEA_HepaRG_JUN: Life Technologies and Expression Analysis (LTEA) Assay for JUN Transcription Factor using HepaRG (AID 2283513)
Procedure, shortened: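 Human HepaRG liver cells receive test chemicals in 0.5% DMSO for 48 h across an eight-point range topping at 100 uM. Expression changes in JUN are scored in both directions against the DMSO vehicle.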

[2] = read-out: Lipase C (LIPC), LIPC (gene 3990); experiment: LTEA_HepaRG_LIPC: Life Technologies and Expression Analysis (LTEA) Assay for Lipase C (LIPC) using HepaRG (AID 2283514)
Procedure, shortened: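 Differentiated human HepaRG cells in serum-free induction medium were exposed in duplicate for 48 h to eight concentrations (top 100 uM, half-log steps, 0.5% DMSO). LIPC mRNA was quantified by TaqMan qRT-PCR, normalized to ACTB, GAPDH and POLR2A, with bidirectional fitting versus DMSO.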

[3] = read-out: Lipoprotein lipase (LPL), LPL (gene 4023); experiment: LTEA_HepaRG_LPL: Life Technologies and Expression Analysis (LTEA) Assay for Lipoprotein lipase (LPL) using HepaRG (AID 2283515)
Procedure, shortened: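 Differentiated human HepaRG cells in serum-free induction medium were exposed in duplicate for 48 h to eight half-log concentrations (top 100 uM) in 0.5% DMSO. LPL mRNA was quantified by TaqMan qRT-PCR, normalized to ACTB, GAPDH and POLR2A.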

[4] = read-out: MicroRNA 122 (MIR122), gene 406906; experiment: LTEA_HepaRG_MIR122: Life Technologies and Expression Analysis (LTEA) Assay for MicroRNA 122 (MIR122) using HepaRG (AID 2283516); further: the transcript read is the microRNA miR-122
Procedure, shortened: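 HepaRG, 48 h exposure, 8-pt half-log from 100 uM, 0.5% DMSO; TaqMan qRT-PCR; bidirectional fit vs DMSO.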

[5] = read-out: matrix metalloproteinase-10 (MMP10), MMP10 (gene 4319); experiment: LTEA_HepaRG_MMP10: Life Technologies and Expression Analysis (LTEA) Assay for matrix metalloproteinase-10 (MMP10) using HepaRG (AID 2283517)
Procedure, shortened: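 HepaRG, collagen I, ~100,000 cells/well; serum-free induction medium; 48 h exposure, duplicate, 8-pt half-log to 100 uM, 0.5% DMSO. Readout: TaqMan qRT-PCR, normalized to ACTB/GAPDH/POLR2A; bidirectional fit vs DMSO.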

MYC, MYC (gene 4609) = experiment: LTEA_HepaRG_MYC: Life Technologies and Expression Analysis (LTEA) Assay for MYC using HepaRG (AID 2283518)
Procedure, shortened: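 Cells are thawed, plated and cultured 48 h, then treated for 48 h with test chemicals (eight half-log concentrations from 100 uM, 0.5% DMSO vehicle). RNA is isolated and MYC expression quantified by qRT-PCR against three housekeeping genes.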

[6] = read-out: matrix metalloproteinase-3 (MMP3), MMP3 (gene 4314); experiment: LTEA_HepaRG_MMP3: Life Technologies and Expression Analysis (LTEA) Assay for matrix metalloproteinase-3 (MMP3) using HepaRG (AID 2283519)
Procedure, shortened: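 Differentiated human HepaRG cells, plated 48 h on collagen I, were exposed in duplicate for 48 h in serum-free induction medium to eight half-log concentrations up to 100 uM in 0.5% DMSO. MMP3 mRNA was quantified by TaqMan qRT-PCR, normalised to ACTB, GAPDH and POLR2A.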

[7] = read-out: Paternally Expressed 10 (PEG10), PEG10 (gene 23089); experiment: LTEA_HepaRG_PEG10: Life Technologies and Expression Analysis (LTEA) Assay for Paternally Expressed 10 (PEG10) using HepaRG (AID 2283520)
Procedure, shortened: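 Chemicals tested on HepaRG cells for 48 h, highest concentration 100 uM. PEG10 expression assessed by qRT-PCR relative to DMSO control.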

[8] = read-out: Nuclear factor NF-kappa-B p105 subunit (Homo sapiens) (UniProt P19838); experiment: LTEA_HepaRG_NFKB1: Life Technologies and Expression Analysis (LTEA) Assay for Nuclear Factor Kappa B Subunit 1 (NFKB1) using HepaRG (AID 2283521)
Procedure, shortened: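 NFKB1 transcript was measured by TaqMan qRT-PCR on Fluidigm arrays, normalised to three housekeeping genes and fitted in both directions against 0.5% DMSO. HepaRG cells were dosed in duplicate for 48 h in serum-free induction medium, eight half-log steps from 100 uM.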

[9] = read-out: Protein phosphatase 2A (PPP2R4), PTPA (gene 5524); experiment: LTEA_HepaRG_PPP2R4: Life Technologies and Expression Analysis (LTEA) Assay for Protein phosphatase 2A (PPP2R4) using HepaRG (AID 2283522)
Procedure, shortened: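 Gene-expression endpoint in HepaRG hepatic cells: 48 h treatment across eight half-log concentrations up to 100 uM in 0.5% DMSO. PPP2R4 mRNA by qRT-PCR, normalized to three endogenous control genes.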

[10] = read-out: Phosphatase and tensin (PTEN), PTEN (gene 5728); experiment: LTEA_HepaRG_PTEN: Life Technologies and Expression Analysis (LTEA) Assay for Phosphatase and tensin (PTEN) using HepaRG (AID 2283523)
Procedure, shortened: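 Differentiated human HepaRG cells, plated 48 h then switched to serum-free induction medium, were exposed in duplicate for 48 h to eight half-log concentrations up to 100 uM in 0.5% DMSO. PTEN mRNA measured by TaqMan qRT-PCR, normalized to ACTB/GAPDH/POLR2A, bidirectional fit versus DMSO.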

[11] = read-out: solute carrier (SLC22A1), SLC22A1 (gene 6580); experiment: LTEA_HepaRG_SLC22A1: Life Technologies and Expression Analysis (LTEA) Assay for solute carrier (SLC22A1) using HepaRG (AID 2283524)
Procedure, shortened: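 Human HepaRG cells were plated 48 h, switched to serum-free induction medium, then exposed in duplicate for 48 h to 8-point half-log series from 100 uM in 0.5% DMSO. SLC22A1 mRNA measured by qRT-PCR, normalized to ACTB/GAPDH/POLR2A, fitted bidirectionally versus DMSO.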

[12] = read-out: Pyruvate Dehydrogenase Kinase 4 (PDK4), PDK4 (gene 5166); experiment: LTEA_HepaRG_PDK4: Life Technologies and Expression Analysis (LTEA) Assay for Pyruvate Dehydrogenase Kinase 4 (PDK4) using HepaRG (AID 2283525)
Procedure, shortened: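 Differentiated human HepaRG cells, pre-cultured 48 h, were exposed in duplicate for 48 h in serum-free induction medium to eight half-log concentrations up to 100 uM in 0.5% DMSO. PDK4 mRNA was quantified by qRT-PCR, normalized to ACTB, GAPDH and POLR2A, bidirectional fitting versus DMSO.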

[13] = read-out: NAD(P)H dehydrogenase [quinone] 1 (NQO1), NQO1 (gene 1728); experiment: LTEA_HepaRG_NQO1: Life Technologies and Expression Analysis (LTEA) Assay for NAD(P)H dehydrogenase [quinone] 1 (NQO1) using HepaRG (AID 2283526)
Procedure, shortened: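 Human HepaRG hepatic cells received chemicals for 48 h in serum-free induction medium with 0.5% DMSO, up to 100 uM. Expression was assessed by TaqMan qRT-PCR against housekeeping controls and fitted bidirectionally against DMSO.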

[14] = read-out: Nuclear factor erythroid 2-related factor 2 (Homo sapiens) (UniProt Q16236); experiment: LTEA_HepaRG_NFE2L2: Life Technologies and Expression Analysis (LTEA) Assay for Nuclear factor erythroid 2-related factor 2 (NFE2L2) Transcription Factor using HepaRG (AID 2283527)
Procedure, shortened: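 Differentiated human HepaRG cells in serum-free induction medium were exposed for 48 h to eight concentrations (top 100 uM, half-log dilutions, 0.5% DMSO), in duplicate. NFE2L2 mRNA was quantified by TaqMan qRT-PCR, normalized to ACTB, GAPDH and POLR2A, with bidirectional fitting versus DMSO.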

[15] = read-out: succinate dehydrogenase complex iron sulfur subunit B (SDHB), SDHB (gene 6390); experiment: LTEA_HepaRG_SDHB: Life Technologies and Expression Analysis (LTEA) Assay for succinate dehydrogenase complex iron sulfur subunit B (SDHB) using HepaRG (AID 2283528)
Procedure, shortened: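 SDHB transcript level read by TaqMan qRT-PCR, housekeeping-normalised (ACTB, GAPDH, POLR2A), after 48 h chemical treatment of plated HepaRG cells; eight concentrations top 100 uM, half-log steps, 0.5% DMSO, duplicates; fitted both directions against DMSO.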

[16] = read-out: Signal transducer and activator of transcription 3 (Homo sapiens) (UniProt P40763); experiment: LTEA_HepaRG_STAT3: Life Technologies and Expression Analysis (LTEA) Assay for Signal transducer and activator of transcription (STAT3) using HepaRG (AID 2283529)
Procedure, shortened: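 Differentiated human HepaRG cells in serum-free induction medium were exposed in duplicate for 48 h to eight half-log concentrations up to 100 uM in 0.5% DMSO. STAT3 mRNA was quantified by TaqMan qRT-PCR, normalized to ACTB, GAPDH and POLR2A, and fitted bidirectionally against DMSO.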

[17] = read-out: sulfotransferase 2A1 (SULT2A1), SULT2A1 (gene 6822); experiment: LTEA_HepaRG_SULT2A1: Life Technologies and Expression Analysis (LTEA) Assay for sulfotransferase 2A1 (SULT2A1) using HepaRG (AID 2283531)
Procedure, shortened: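 Cells were plated and cultured 48 h, switched to serum-free induction medium, then dosed in duplicate for 48 h (8 concentrations, max 100 uM). RNA was isolated and SULT2A1 expression measured by qRT-PCR; gain or loss of signal fitted relative to DMSO.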

[18] = read-out: Transforming Growth Factor (TGFA), TGFA (gene 7039); experiment: LTEA_HepaRG_TGFA: Life Technologies and Expression Analysis (LTEA) Assay for Transforming Growth Factor (TGFA) using HepaRG (AID 2283532)
Procedure, shortened: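 Differentiated human HepaRG cells, plated 48 h then switched to serum-free induction medium, were exposed in duplicate for 48 h to 8-point half-log series from 100 uM in 0.5% DMSO. TGFA mRNA measured by qRT-PCR, normalized to ACTB/GAPDH/POLR2A, bidirectional fit versus DMSO.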

[19] = read-out: solute carrier (SLCO1B1), SLCO1B1 (gene 10599); experiment: LTEA_HepaRG_SLCO1B1: Life Technologies and Expression Analysis (LTEA) Assay for solute carrier (SLCO1B1) using HepaRG (AID 2283530)
Procedure, shortened: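 Gain or loss of SLCO1B1 mRNA is fitted against the 0.5% DMSO vehicle in human HepaRG liver cells treated 48 h at up to 100 uM in half-log steps. Expression comes from qRT-PCR normalized to endogenous controls.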

Measured: outcome

Sequence of Nuclear factor erythroid 2-related factor 2 (Homo sapiens) (Q16236 whole entry, looked up): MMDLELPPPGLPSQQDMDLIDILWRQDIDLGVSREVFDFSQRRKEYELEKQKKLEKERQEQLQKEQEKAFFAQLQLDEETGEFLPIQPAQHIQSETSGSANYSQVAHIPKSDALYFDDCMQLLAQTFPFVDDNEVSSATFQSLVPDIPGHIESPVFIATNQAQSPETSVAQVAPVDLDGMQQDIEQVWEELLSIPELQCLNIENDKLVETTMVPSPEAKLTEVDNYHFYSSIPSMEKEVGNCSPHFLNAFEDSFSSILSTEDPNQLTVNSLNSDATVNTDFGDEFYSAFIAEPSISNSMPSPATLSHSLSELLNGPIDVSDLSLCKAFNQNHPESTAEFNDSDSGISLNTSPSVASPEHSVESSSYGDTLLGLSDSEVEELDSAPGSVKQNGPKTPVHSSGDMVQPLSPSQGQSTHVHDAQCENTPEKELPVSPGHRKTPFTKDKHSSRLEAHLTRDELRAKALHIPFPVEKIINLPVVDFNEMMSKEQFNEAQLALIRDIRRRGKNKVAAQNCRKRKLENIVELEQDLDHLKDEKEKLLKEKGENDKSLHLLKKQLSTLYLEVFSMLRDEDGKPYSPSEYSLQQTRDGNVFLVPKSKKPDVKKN
Sequence of Signal transducer and activator of transcription 3 (Homo sapiens) (P40763 whole entry, looked up): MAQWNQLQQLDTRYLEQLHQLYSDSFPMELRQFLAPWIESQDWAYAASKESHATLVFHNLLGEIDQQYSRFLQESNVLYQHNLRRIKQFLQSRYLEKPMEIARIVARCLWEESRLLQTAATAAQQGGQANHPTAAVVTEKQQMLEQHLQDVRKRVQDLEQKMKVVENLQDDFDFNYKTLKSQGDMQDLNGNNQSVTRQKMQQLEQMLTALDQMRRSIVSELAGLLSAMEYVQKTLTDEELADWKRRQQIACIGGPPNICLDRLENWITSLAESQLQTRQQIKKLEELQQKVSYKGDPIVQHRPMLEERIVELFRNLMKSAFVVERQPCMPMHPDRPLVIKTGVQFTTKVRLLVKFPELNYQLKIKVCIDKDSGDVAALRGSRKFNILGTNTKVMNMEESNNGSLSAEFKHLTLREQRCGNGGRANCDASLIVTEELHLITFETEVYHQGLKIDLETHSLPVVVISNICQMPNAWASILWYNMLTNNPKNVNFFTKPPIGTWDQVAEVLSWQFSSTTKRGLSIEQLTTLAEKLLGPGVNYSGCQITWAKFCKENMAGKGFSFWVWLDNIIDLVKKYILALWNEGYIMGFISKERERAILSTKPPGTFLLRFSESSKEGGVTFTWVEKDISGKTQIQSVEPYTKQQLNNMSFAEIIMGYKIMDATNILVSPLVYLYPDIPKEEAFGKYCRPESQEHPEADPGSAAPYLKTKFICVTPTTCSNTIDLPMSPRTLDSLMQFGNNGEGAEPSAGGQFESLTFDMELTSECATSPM
Sequence of Nuclear factor NF-kappa-B p105 subunit (Homo sapiens) (P19838 whole entry, looked up): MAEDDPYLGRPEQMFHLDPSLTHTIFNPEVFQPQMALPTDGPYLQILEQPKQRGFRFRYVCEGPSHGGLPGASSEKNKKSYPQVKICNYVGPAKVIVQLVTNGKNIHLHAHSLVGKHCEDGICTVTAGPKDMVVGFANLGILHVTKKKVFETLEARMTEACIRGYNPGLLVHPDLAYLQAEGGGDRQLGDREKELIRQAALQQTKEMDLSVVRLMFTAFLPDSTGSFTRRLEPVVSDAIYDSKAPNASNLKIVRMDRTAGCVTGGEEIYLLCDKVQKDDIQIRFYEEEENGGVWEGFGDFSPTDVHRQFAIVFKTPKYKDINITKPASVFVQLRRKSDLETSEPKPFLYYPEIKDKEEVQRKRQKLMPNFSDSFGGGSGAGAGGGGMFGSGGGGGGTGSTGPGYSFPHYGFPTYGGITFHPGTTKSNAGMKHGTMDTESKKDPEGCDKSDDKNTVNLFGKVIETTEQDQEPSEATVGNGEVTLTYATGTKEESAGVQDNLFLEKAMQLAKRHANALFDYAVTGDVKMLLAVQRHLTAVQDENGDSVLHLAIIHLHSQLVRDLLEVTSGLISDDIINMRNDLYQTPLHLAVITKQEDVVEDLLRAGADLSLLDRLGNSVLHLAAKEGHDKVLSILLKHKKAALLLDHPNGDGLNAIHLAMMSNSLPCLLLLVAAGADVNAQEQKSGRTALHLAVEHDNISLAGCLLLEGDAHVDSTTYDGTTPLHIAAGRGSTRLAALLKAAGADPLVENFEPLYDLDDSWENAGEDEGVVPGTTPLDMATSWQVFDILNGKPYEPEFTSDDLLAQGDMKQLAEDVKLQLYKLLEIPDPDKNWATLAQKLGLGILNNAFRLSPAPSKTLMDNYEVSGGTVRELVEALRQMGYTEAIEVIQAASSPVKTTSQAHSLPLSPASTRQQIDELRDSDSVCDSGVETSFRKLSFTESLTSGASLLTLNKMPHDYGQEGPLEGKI

Cn1c(=O)c2[nH]cnc2n(C)c1=O
not listed: [19]
inactive: all other assays above

C=CN1CCCC1=O
not listed: [8]
inactive: all other assays above

Nc1ccn([C@@H]2O[C@H](CO)[C@@H](O)[C@@H]2O)c(=O)n1
not listed: [8]
inactive: all other assays above

O=c1[nH]cnc2c1ncn2[C@H]1CC[C@@H](CO)O1
not listed: [8]
inactive: all other assays above

C[C@]12C=CC(=O)C=C1CC[C@H]1[C@@H]3C[C@@H](O)[C@](O)(C(=O)CO)[C@@]3(C)C[C@H](O)[C@@]12F
not listed: [8]
inactive: all other assays above

OC[C@H]1O[C@@H]2O[C@H]3[C@H](O)[C@@H](O)[C@@H](O[C@H]4[C@H](O)[C@@H](O)[C@@H](O[C@H]5[C@H](O)[C@@H](O)[C@@H](O[C@H]6[C@H](O)[C@@H](O)[C@@H](O[C@H]7[C@H](O)[C@@H](O)[C@@H](O[C@H]1[C@H](O)[C@H]2O)O[C@@H]7CO)O[C@@H]6CO)O[C@@H]5CO)O[C@@H]4CO)O[C@@H]3CO
not listed: [8]
inactive: all other assays above
